# According to the supplement of paper PMC3334620:
# Over roughly 33,000 sequences, “E-score (-0.5 to 0.5)” has its median near -0.054; the highest 2% begin near 0.35. This excerpt belongs to a sample that is enriched for the highest values.
# Target: T1, Stb5 (UniProt P38699)
# T1 sequence: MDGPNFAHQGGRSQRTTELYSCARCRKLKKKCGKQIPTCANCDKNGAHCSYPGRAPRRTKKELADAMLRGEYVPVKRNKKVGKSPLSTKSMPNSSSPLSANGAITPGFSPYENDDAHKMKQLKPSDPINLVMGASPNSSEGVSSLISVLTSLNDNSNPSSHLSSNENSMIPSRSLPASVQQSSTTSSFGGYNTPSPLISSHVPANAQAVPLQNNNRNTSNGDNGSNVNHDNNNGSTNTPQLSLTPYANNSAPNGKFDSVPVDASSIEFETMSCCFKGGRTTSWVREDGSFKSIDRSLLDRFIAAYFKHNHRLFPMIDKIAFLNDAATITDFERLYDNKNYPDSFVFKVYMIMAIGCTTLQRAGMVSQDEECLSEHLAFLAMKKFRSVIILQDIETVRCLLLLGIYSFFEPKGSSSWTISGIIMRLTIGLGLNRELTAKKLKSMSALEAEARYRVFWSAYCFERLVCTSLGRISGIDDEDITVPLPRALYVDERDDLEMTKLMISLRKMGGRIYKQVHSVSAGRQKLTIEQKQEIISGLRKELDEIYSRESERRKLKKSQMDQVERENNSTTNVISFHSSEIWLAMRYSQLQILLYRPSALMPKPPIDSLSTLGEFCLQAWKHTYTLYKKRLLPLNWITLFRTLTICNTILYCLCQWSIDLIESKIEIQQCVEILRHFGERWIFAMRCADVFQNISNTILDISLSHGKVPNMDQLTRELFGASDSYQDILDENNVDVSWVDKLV
# Test: PBM E-score (8-mer binding enrichment) (E-score (-0.5 to 0.5)); higher = stronger / more preferred TF binding
# Conditions: protein concentration: 200 nM; construct: GST-full length
# In short: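 Each ungapped eight-base word and its reverse complement, pooled, received an E-score from the Universal PBM Analysis Suite. Underlying scans, normalised with masliner, recorded fluorescent anti-GST bound to GST-tagged yeast transcription factors. These were applied at about 100-200 nM to universal all-10-mer Agilent arrays double-stranded by primer extension.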
row,Sequence,PBM E-score
1,AAATGAGA,-0.261
2,ATAAGGGC,0.0814
3,ATAAAAGA,0.0611
4,AATGAGAG,-0.228
5,AAAGACCA,-0.216
6,AGCCCGCC,0.359
7,CGTCGGAA,0.24
8,CACGCCGA,0.133
9,GCGGTGCC,0.387
10,AGTCCGCA,0.323
11,AACACCGA,0.479
12,ATAAATCA,-0.129
13,CGGCGGCC,0.242
14,CAATTATC,0.215
15,GAGTCCCC,-0.12
16,CCCAGTAA,-0.198
17,AAAGCCGT,0.324
18,AGCGACGG,0.245
19,AAAATGTT,-0.267
20,CTTTCACA,-0.0931
21,ACCGGTAA,0.326
22,GATCTACC,-0.0916
23,GCGTCATA,-0.0207
24,AGGCAATA,-0.0408
25,CGCGTCTC,0.0131

row,Sequence,PBM E-score
1,ACCCGGGG,0.185
2,AACGGGGA,0.288
3,GGCGGAGA,0.388
4,GATGGGTA,-0.205
5,GGGCCGAC,0.355
6,ATATACCG,0.34
7,ATTCAGCC,-0.129
8,ACCGTCTC,0.0885
9,CCCATGAA,-0.0849
10,CGGTCCCA,0.358
11,ATCGCCTG,-0.215
12,AACCCCTT,0.0178
13,GCCGGACA,0.401
14,ACGGCGTG,0.208
15,CGACGGTC,0.315
16,ACACCGCA,0.44
17,CCCGTGAC,0.155
18,CCGACGGA,0.394
19,CATGTGGG,-0.114
20,AGACAGGG,-0.161
21,CCTTGGTA,0.0875
22,GGTTTGGA,0.0254
23,ACACCGCC,0.459
24,CCCGCCCG,0.298
25,CACACTAG,-0.189

row,Sequence,PBM E-score
1,AGAAAACA,-0.128
2,CACCGCGC,0.401
3,AACCCTGG,-0.284
4,GGGCAGTA,-0.0652
5,GGGGTGAC,0.0132
6,CGGACGTA,0.407
7,GAGCTCGA,-0.257
8,ACCCCGCC,0.463
9,ACCGGCGA,0.281
10,ACCGACCA,0.332
11,CCCCCGTC,0.233
12,TAAAACTA,-0.0104
13,TTCTCCAA,-0.0481
14,TACAGATA,0.048
15,GTACTCAA,-0.185
16,AACTGCGT,-0.00018
17,ATTGGAAA,-0.0189
18,GAGGTCCC,-0.19
19,CTCGCCGA,-0.0352
20,AGAAAAGG,-0.103
21,CTCGGTCC,0.242
22,AGACGCCC,0.0667
23,AGACGGTC,0.142
24,GTCCACGA,-0.134
25,CGGGGAAA,0.385

row,Sequence,PBM E-score
1,ATCACCTG,0.0314
2,CTTGGGCA,-0.0874
3,AGACCCCG,0.394
4,TAGTAGGA,-0.0819
5,ATCTCATA,-0.186
6,CCCCGCAC,0.236
7,AAAACCCC,0.355
8,CTTCGAGC,-0.0166
9,AAGACCAG,-0.107
10,AGGCGGAA,0.131
11,CCTGCTGA,-0.216
12,TATGTCCA,0.133
13,CGGGCCTC,0.108
14,GCTCGGCA,0.122
15,AACGACAG,-0.205
16,ATAACTCG,0.0637
17,GAATCGAA,-0.175
18,AGGCGGGC,0.275
19,GGTGATCA,0.0514
20,ACTGTGCT,-0.241
21,AAGTGCCG,0.409
22,GGGCGGAA,0.241
23,ATCTCCGC,0.406
24,AAAGCGGG,0.297
25,ACCCCGTC,0.381

row,Sequence,PBM E-score
1,TGTGTTAA,-0.145
2,AATCATTG,-0.314
3,AAGAAGTA,-0.102
4,TCAGCTAA,-0.245
5,CTTCGCCA,0.0018
6,AATGCCCG,0.362
7,AAAGGCCT,-0.115
8,AATTACCG,0.395
9,CACCGACC,0.418
10,ACTAGACA,-0.184
11,AGATAACA,-0.0529
12,CATCGGGG,0.313
13,CTTACCGA,0.0867
14,CAAGTCCC,0.00375
15,ATGATGCA,-0.187
16,GCAAGCCC,0.117
17,ACCCGACC,0.279
18,GCGCTAGA,0.112
19,AGTCTGGA,0.00288
20,CGCTGTTA,0.445
21,ATGGTCTA,-0.23
22,AACTCATC,-0.116
23,GCGCGGCA,0.237
24,CCTTAATC,0.109
25,CAGTGCGC,-0.135

row,Sequence,PBM E-score
1,ACGGGGAG,0.202
2,GCGCCGAC,0.28
3,GTTACTTA,0.0421
4,CATGTCCG,0.273
5,GGTCGGTA,0.319
6,CCTGATAA,-0.0146
7,CGCACTTA,0.368
8,CGCGGTGC,0.378
9,AGGCAGTA,-0.205
10,AAGCGCCG,0.396
11,ACCGCTCG,0.357
12,CAGCAAGG,-0.369
13,GAATTAAC,-0.0887
14,AGGCGGTC,0.258
15,AAGACCGA,0.414
16,ACCGACCG,0.346
17,AGCCCGAC,0.373
18,CCCTCGAA,-0.222
19,CGGCATGA,0.367
20,GGAGTTTA,0.362
21,TATCCTAA,-0.109
22,GTCTTCCA,-0.125
23,CGTGCCGA,0.212
24,CAGCGGGG,0.358
25,CCCGCCCC,0.361

row,Sequence,PBM E-score
1,ATACGGGC,0.103
2,AAACGCCG,0.449
3,CAAGTCCA,-0.171
4,ATTATCCA,-0.0234
5,AGTGTAAC,-0.175
6,AGTCAAAA,-0.00563
7,CACTCTCA,-0.237
8,ATCCGTTA,0.197
9,AGGCGGCC,0.235
10,AGATTCAA,-0.16
11,AAGCGGGG,0.296
12,CAATGGCC,0.0847
13,TCGCTCCA,-0.126
14,TGCCGACA,0.298
15,AGGTCGGC,0.293
16,CCATTGCG,0.116
17,CGGGTGTC,0.00649
18,AGCTCCCG,-0.0713
19,ATCGGGGG,0.289
20,AGAACTAA,0.0894
21,TGGACACA,-0.0717
22,ACCGATGA,0.264
